Compound activity as filed in PubChem BioAssay.
The list is not random: actives were taken first. Their share in the collection is about 0.78%.
BJeLR lethal: BJeLR cell viability loss | inhibition, % (concentration not given with the values) | BJeLR (HRASV12) viability, CellTiter-Glo ATP luminescence, 48 h | 300,000 tested, 0.17% active | AID 1554; in the data active = inhibition above about 50%
SSB-PriA inh: K. pneumoniae PriA-SSBct interaction inhibition | inhibition, % at 33 µM | AlphaScreen SSBct-PriA binding, biotinylated peptide | 430,000 tested, 0.6% active | AID 1272365; in the data active = inhibition mostly above about 37%, no sharp cut-off; inactive = mostly below about 20%;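 note: plate controls were negative control peptide for no effect and reference peptide for full effect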
3CLpro inhibitor: SARS-CoV 3CLpro protease inhibition; recombinant SARS-CoV 3CLpro, quenched FRET peptide cleavage; 290,000 tested, 0.14% active; inhibition, % at 6 µM; P0C6X7; in the data active = inhibition above about 12%
Numbers without * were called inactive; i = inactive; · = not tested or not shown; + = active, no number; ! = not confirmed by another sample.

SMILES	BJeLR lethal	SSB-PriA inh	3CLpro inhibitor
CCn1ccc(C(=O)Nc2ccc(C(C)=O)cc2)n1	·	-7	·
COc1ccc(S(=O)(=O)NCCCn2ccnc2-c2ccccc2)cc1Cl	·	-10	·
O=C(CN1C(=O)COc2ccccc21)Nc1ccccc1	·	37	·
O=C1/C(=C/c2ccncc2)Oc2c1ccc1c2CN(Cc2ccc3c(c2)OCO3)CO1	·	-5	·
O=S(=O)(Nc1cccc2ccccc12)c1ccccc1	2	0	7
Cc1ccc(NC(=O)C(=O)NCC[C@H](O)c2cccs2)cc1F	·	1	·
COc1cccc(CNc2ccc3[nH]c(=O)[nH]c3c2)c1OCc1ccc(F)cc1	10	3	1
O=S(=O)(NCCn1ccc(-c2cccs2)n1)c1ccc2c(c1)CCCC2	·	-9	·
O=C(Nc1ccc(Nc2cc(-n3cccn3)ncn2)cc1)c1cccc(C(F)(F)F)c1	·	12	·
COc1cc(NC(=O)Nc2ccccc2)c(OC)cc1NC(=O)CN1CCCCC1	-2	42*	-8
O=C(COc1ccccc1Cl)Nc1ccc(S(=O)(=O)N2CCOCC2)cc1	-3	-11	-2
O=[N+]([O-])c1cc(/C=N/N2CCCCC2)ccc1Cl	-6	·	2
CC(C)=CC(=O)N1CCC(Oc2ccc(C)nn2)C1 (stereo unspecified)	·	-7	·
COc1cccc(C(=O)Nc2ccc(Nc3ccc(-n4cccn4)nn3)cc2)c1OC	·	70*	·
O=C(c1cc(-n2cccn2)ccn1)N1CCN(C/C=C/c2ccccc2)CC1	·	8	·
COc1ccc(S(=O)(=O)Nc2cnc(-n3nc(C)cc3C)nc2)c(C)c1C	·	4	·
Cc1cccc(-c2nc(Cn3c(=O)n(C(C)C)c(=O)c4ccccc43)c(C)o2)c1	·	2	·
S=C(Nc1ccccn1)c1ccccn1	5	81*	3
Cc1ccc(N=c2scc(-c3ccc(Cl)cc3)n2CCN2CCOCC2)c(C)c1	·	7	·
CC(C)(C)OC(=O)N1CCC(c2cc(C(N)=O)n[nH]2)CC1	·	39*	·
CCOc1ccc2nc(N(CCCn3ccnc3)C(=O)c3cccs3)sc2c1	·	40*	·
CCOC(=O)c1cnn2ccc(NC(=O)C3c4ccccc4Oc4ccccc43)cc12	·	-18	·
COc1ccc(-c2cn3c(C(=O)Nc4ccc5c(c4)OCCO5)csc3n2)cc1	·	+	·
O=[N+]([O-])c1ccccc1N1CCN(c2ccc([N+](=O)[O-])c3cccnc23)CC1	·	75*	·
CCn1nc([N+](=O)[O-])c(C(C#N)c2nc3ccccc3n2C)c(Cl)c1=O (stereo unspecified)	-9	24	-1
SMILES	BJeLR lethal	SSB-PriA inh	3CLpro inhibitor
CC(=O)c1cccc(NS(=O)(=O)c2ccc(N3C(=O)CCC3=O)cc2)c1	·	-1	·
COc1ccccc1N1CCN(S(=O)(=O)c2ccc3c4c(cccc24)C(=O)N3)CC1	2	35*!	0
O=C(Nc1nnc(-c2ccccc2Cl)o1)C1CC(=O)N(c2ccccc2)C1 (stereo unspecified)	·	46*	·
FC(F)(F)c1nc2ccccc2nc1NN=Cc1ccccc1	·	60*	·
O=[N+]([O-])c1ccccc1C=NN1CCN(c2ccccn2)CC1	·	39*	·
COc1ccc(Cl)c2sc(N(CCN(C)C)C(=O)Cc3ccccc3)nc12	·	12	·
O=C(Cc1cccc(C(F)(F)F)c1)N1CC[C@H](n2ccnn2)C1	·	-9	·
Cc1ccc(NC(=O)CSc2nc(NS(=O)(=O)c3ccccc3)cc(=O)[nH]2)cc1	10	3	3
Cc1c(C(=O)Nc2nc(-c3ccccn3)cs2)oc2ccccc12	·	69*	·
COc1ccc(NC(=O)CSc2nccn2-c2ccccc2)c(OC)c1	-3	28	7
CC(C)(C)OC(=O)N1CCC(Oc2cccnn2)CC1	·	3	·
CNC(=O)Cc1csc(NC(=O)Cc2c(C)nc(SCc3ccccc3)[nH]c2=O)n1	·	-12	·
O=C(CSc1nccn1-c1ccc([N+](=O)[O-])cc1)Nc1nccs1	·	-1	·
CCOc1ccc(S(=O)(=O)NCC2(Sc3ccccc3)CCOCC2)cc1F	·	-11	·
CC(=O)n1cc(N(C(=O)CCl)c2ccccc2)c2ccccc21	100*	-25	6
C/[N+]([O-])=C\c1ccc2ccc3cccnc3c2n1	·	154*	·
CCOC(=O)N1CCN(c2ncnc3c2nnn3CC)CC1	·	7	·
O=C(O)c1ccc(/C=N/Nc2nc3ccccc3[nH]2)cc1	8	i	-3
O=[N+]([O-])c1ccc(-c2cnc(SCc3ccccc3Cl)[nH]2)cc1	1	39*	4
Cc1cc(C)c2nc(N(Cc3ccccn3)C(=O)c3ccc4ccccc4c3)sc2c1	·	-14	·
Cc1ccc(-n2ncc3c(=O)[nH]c(SCC(=O)N4CCCC4)nc32)cc1C	12	-3	-3
O=C(Nc1nc(-c2ccccn2)cs1)c1ncc(Cl)c(Cl)c1Cl	0	12	-2
CCS(=O)(=O)c1cccc(C(=O)Nc2ccc(C)cc2C(=O)c2ccccc2)c1	·	11	·
CC(=O)N1CCc2ccc(NC(=O)c3ccccc3C(F)(F)F)cc21	·	-13	·
CCCC1CCc2c(c3ccccc3[nH]c2=O)O1 (stereo unspecified)	0	-3	-3
SMILES	BJeLR lethal	SSB-PriA inh	3CLpro inhibitor
O=C(Nc1nc2ccccc2s1)c1ccc(N2CCCCC2)c([N+](=O)[O-])c1	0	39*	3
Brc1ccc(-c2cn3c(n2)CCc2ccc4cccnc4c2-3)cc1	-4	53*	-7
Cc1ccc(CN2C(=O)/C(=C\c3ccc(C(=O)NCc4cccnc4)cc3)Oc3ccccc32)cc1	113*	·	-3
O=C(Nc1ccc(-c2nc3ccccc3[nH]2)cc1)c1ccno1	·	-1	·
O=C(O)c1ccc2c(n1)NCCC2	·	94*	·
O=C(NC(Nc1nc2ccc([N+](=O)[O-])cc2s1)(C(F)(F)F)C(F)(F)F)c1cccnc1	34	3	0
CCc1nnsc1C(=O)Nc1ccc(S(=O)(=O)Nc2ncccn2)cc1	·	-3	·
Cc1ccccc1NC(=O)NCC1CCN(c2ccccn2)CC1	·	-19	·
CC(=O)c1ccc(N2CCN(C(=O)[C@@H]3CSc4nccc(=O)n4C3)CC2)cc1	·	-13	·
CCNC(=O)Cc1nc(-c2ccncc2)n[nH]1	·	-8	·
CN=c1scc(-c2cc(OC)ccc2OC)n1N=Cc1c(C)[nH]c2ccccc12	·	45*	·
COc1cc(C(=O)NS(=O)(=O)c2ccccc2C)ccc1Cc1cn(C)c2ccc(NC(=O)OC3CCCC3)cc12	8	·	15*
COCCCNC(=S)NNC(=O)c1ccccc1Br	-10	-19	-3
COc1ccc(N/C=C2\CCc3ccccc3C2=O)cc1	29	·	34*
CN(C)CCNC(=O)C(=O)Nc1ccccc1[N+](=O)[O-]	·	-4	·
C=CCNc1nc(C(=O)OCC(=O)c2cccc(Br)c2)cs1	·	1	·
O=C(Nc1nc(-c2ccccc2)cs1)c1ccc(N2CCOCC2)c([N+](=O)[O-])c1	14	20	2
Nc1nc(SCC(=O)Nc2ccccc2Br)ncc1S(=O)(=O)c1cccs1	·	-5	·
COc1ccc(C(=O)N2C[C@H]3C[C@H](C2)c2cccc(=O)n2C3)cc1OC	·	1	·
COc1ccc(NC(=O)NCc2nnnn2-c2ccc(F)cc2)c(OC)c1	·	-3	·
OCc1ccnc(-c2ccccn2)n1	·	89*	·
O=C(CSc1nccn1-c1ccc([N+](=O)[O-])cc1)Nc1ccc(Cl)c(Cl)c1	·	36*	·
Cc1cc(C)nc(SCc2ccc(C(=O)NN=C3CCCC3)cc2)n1	14	-8	3
